PubChem BioAssay AID743258 (The Scripps Research Institute Molecular Screening Center, 2014)
The whole screen tested about 3,300 compounds, of which about 100 (3%) were called active. Rule as the data show it: active = inhibition above about 9.5%; inactive = the rest. Not all results are given here.

What follows are molecules tested against 1-phosphatidylinositol 4,5-bisphosphate phosphodiesterase gamma-1 (Homo sapiens) (UniProt P19174) (assay: PLC-gamma1 enzyme inhibitors, counter-screen for PLC-beta3 inhibitor project, biochemical, fluorescence (AID 743258)). Conditions: purified PLC-gamma1, fluorogenic substrate, at 12.3 µM, hits give high values.
Chain of 1-phosphatidylinositol 4,5-bisphosphate phosphodiesterase gamma-1 (Homo sapiens) (P19174 whole entry, looked up): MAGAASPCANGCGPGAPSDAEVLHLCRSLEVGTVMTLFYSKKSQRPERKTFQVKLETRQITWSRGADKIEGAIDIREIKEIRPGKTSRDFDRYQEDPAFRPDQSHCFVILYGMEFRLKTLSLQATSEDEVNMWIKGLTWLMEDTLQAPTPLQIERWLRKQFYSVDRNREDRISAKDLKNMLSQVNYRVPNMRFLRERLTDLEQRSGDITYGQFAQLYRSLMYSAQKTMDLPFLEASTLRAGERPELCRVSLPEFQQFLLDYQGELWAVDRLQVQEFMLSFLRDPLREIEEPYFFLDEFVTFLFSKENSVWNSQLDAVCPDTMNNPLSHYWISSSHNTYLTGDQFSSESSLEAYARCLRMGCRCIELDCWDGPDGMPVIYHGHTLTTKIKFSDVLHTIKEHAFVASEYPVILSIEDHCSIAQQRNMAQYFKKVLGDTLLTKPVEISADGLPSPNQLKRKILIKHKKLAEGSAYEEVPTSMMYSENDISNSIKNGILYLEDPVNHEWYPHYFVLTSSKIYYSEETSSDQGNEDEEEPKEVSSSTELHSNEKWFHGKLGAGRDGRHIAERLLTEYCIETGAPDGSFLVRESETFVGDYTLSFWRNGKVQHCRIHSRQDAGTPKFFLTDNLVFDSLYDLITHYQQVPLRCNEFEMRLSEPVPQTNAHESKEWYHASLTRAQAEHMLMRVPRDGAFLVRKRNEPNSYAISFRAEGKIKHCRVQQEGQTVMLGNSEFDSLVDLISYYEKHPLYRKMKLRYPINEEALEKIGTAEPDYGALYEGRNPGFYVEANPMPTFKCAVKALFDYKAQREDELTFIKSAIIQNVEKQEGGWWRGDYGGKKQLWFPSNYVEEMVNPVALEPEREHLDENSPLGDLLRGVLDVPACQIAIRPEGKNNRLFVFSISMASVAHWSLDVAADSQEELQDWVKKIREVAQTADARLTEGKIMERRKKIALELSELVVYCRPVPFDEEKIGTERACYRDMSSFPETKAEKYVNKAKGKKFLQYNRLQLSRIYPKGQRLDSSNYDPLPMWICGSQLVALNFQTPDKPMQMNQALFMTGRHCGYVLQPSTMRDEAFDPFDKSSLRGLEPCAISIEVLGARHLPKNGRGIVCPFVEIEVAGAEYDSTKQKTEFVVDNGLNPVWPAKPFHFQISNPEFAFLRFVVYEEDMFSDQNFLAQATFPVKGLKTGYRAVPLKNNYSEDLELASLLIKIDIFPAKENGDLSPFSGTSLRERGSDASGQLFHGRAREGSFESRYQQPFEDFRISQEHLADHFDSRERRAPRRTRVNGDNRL

SMILES	inhibition
CCOc1ccc(CCNC(=O)COC(=O)CCS(=O)(=O)c2ccc(C)cc2)cc1OCC	1.09% (inactive)
COC(=O)CN1C(=O)C(O)=C(C(C)=O)C1c1ccc([N+](=O)[O-])cc1 (stereo not given)	-0.28% (inactive)
C=CCOc1ccc(Cl)cc1CNCCCN1CCOCC1	2.7% (inactive)
CN(C)/C=C(/C(=O)c1ccc(Cl)cc1)S(=O)(=O)c1ccccc1	-4.31% (inactive)
Cc1cc2nc(SCCN3CCOCC3)[nH]c2cc1C	-0.23% (inactive)
CCN(CC)Cc1csc2ccc(Br)cc12	-2.99% (inactive)
CC(C)Oc1ccc(CC(=O)NNC(=S)Nc2ccc(Br)cc2)cc1	-9.3% (inactive)
OC(CNCC1CCCO1)Cn1c2ccc(Br)cc2c2cc(Br)ccc21 (stereo not given)	-8.03% (inactive)
CCOC(=O)C1CCN(C(=O)c2ccccc2N(C)S(=O)(=O)c2ccccc2)CC1	-3.46% (inactive)
O=C(C[C@H]1C(=O)N(c2ccc(F)c(F)c2)C[C@@H]1Cc1ccccc1)Nc1ccccc1	2.94% (inactive)
CCOC(=O)Nc1ccc(NC(=O)OCC)cc1	5.66% (inactive)
Cc1nc(Nc2ccccc2C)c2cnn(C)c2n1	-6.74% (inactive)
CCOc1ccccc1C1CC(c2cccc(NS(C)(=O)=O)c2)=NN1C(=O)c1ccccc1 (stereo not given)	-6.72% (inactive)
CCc1ccc(-c2nc(SCC(=O)NC3CCCC3)n[nH]2)cc1	-6.5% (inactive)
CCOc1ccc(OCC)c(NC(=O)CSc2nnc(Cn3cnc4ccccc43)n2C)c1	-2.36% (inactive)
COc1ccccc1C(=O)N1C(CC(=O)Nc2ccccc2C)C(=O)NC2CCCCC21 (stereo not given)	-4.18% (inactive)
Clc1ccc(C2[C@H]3CN(CC4CCCCC4)[C@H](c4ccccc4)C34CC2(c2cccnc2)C4)cn1 (stereo not given in full)	-4.79% (inactive)
O=C1N[C@@H](c2ccccc2)COC(=O)[C@H](Cc2ccc(F)cc2)C/C=C\C[C@@H]1CC(=O)N(CCO)Cc1ccccc1	-2.05% (inactive)
COC(=O)NC1(C(F)(F)F)NC(=O)N(C2CCCCC2)C1=O (stereo not given)	-2.81% (inactive)
C[C@]12c3[nH]c4ccc(Cl)cc4c3CCN1C(=O)[C@@H](CC(=O)NCCCn1ccnc1)C[C@@H]2C(=O)N1CCOCC1	-7.65% (inactive)
Cc1c(C(=O)c2cccc([N+](=O)[O-])c2)c2ccccn2c1CCC#N	-0.24% (inactive)
COc1cc(NC(=O)COC(=O)c2ccc([N+](=O)[O-])s2)cc(OC)c1OC	-0.3% (inactive)
CN(CC(=O)Nc1ccccc1Cl)C(=O)COc1cccc2c1OC(C)(C)C2	3.1% (inactive)

SMILES	inhibition
C[C@H](C(=O)N(C)c1ccccc1)[C@@H](O)c1ccc2ccccc2c1	-5.46% (inactive)
CCC[C@H]1CCCC/C=C\CCCC(=O)OCCN1C(=O)OC(C)(C)C	1.42% (inactive)
NC1=CC(=O)C(=O)c2cccnc21	0.29% (inactive)
COc1ccccc1CCNC(=O)CN1C(=O)NC2(CCCC2)C1=O	5.92% (inactive)
CC(C)CCSc1ncnc2c1oc1nc3c(cc12)COC(C)(C)C3	-6.65% (inactive)
COCc1cc(C(C)=O)ccc1OC	-2.07% (inactive)
Nn1cnnc1N/N=C/c1cc([N+](=O)[O-])c(Cl)cc1Cl	-3.65% (inactive)
CC1CCN(S(=O)(=O)c2ccc(S(=O)(=O)NCc3ccco3)cc2)CC1	0.59% (inactive)
Cc1cc(NC(=O)c2ccc(F)cc2)ccc1NC(=O)c1ccco1	-0.11% (inactive)
O=c1c([N+](=O)[O-])cc(C(F)(F)F)cn1Cc1cccc(Cl)c1	8.36% (inactive)
Cc1nc(-c2ccc(F)cc2)c(CC(=O)N2CCN(S(=O)(=O)c3ccc(F)cc3)CC2)s1	-5.79% (inactive)
CCOc1ccccc1NC(=O)CCN1CCN(S(=O)(=O)c2ccc(OC)cc2)CC1	-1.14% (inactive)
O=C(CSc1ccccc1)Nc1cccc(S(=O)(=O)N2CCOCC2)c1	3.57% (inactive)
Cc1c(C#N)c2ncn(CC#N)c(=O)c2n1-c1ccccc1	-8.35% (inactive)
CC(C)(C)c1ccc(C(=O)Nc2cc(Cl)c(Br)cc2C(=O)O)cc1	-7.48% (inactive)
C/C(CC(C)C)=N\Oc1nc(C)cc(C)n1	-8.49% (inactive)
CC(C)Cn1cnc2c1c(=O)n(CC(O)c1ccccc1)c(=O)n2CC(C)C (stereo not given)	-3.61% (inactive)
COC(=O)C[C@@H]1CC[C@@H]2[C@H](COc3ccc(NC(=O)c4cccc(F)c4)cc3C(=O)N2C)O1	6.24% (inactive)
CN(CC(=O)NC1CCCCC1)S(=O)(=O)c1ccc(Br)s1	-5.25% (inactive)
CC(=O)C12CC(C)=C(C)CC1CC1C3CCC4=CC(=O)CCC4(C)C3CCC12C (stereo not given)	-1.14% (inactive)
CCC1CCCCN1C(=O)CSc1nc(C)cc(C)n1 (stereo not given)	-6.45% (inactive)
O=C(NC12CC3CC(CC(C3)C1)C2)N1CCCC(CO)C1 (stereo not given)	-3.42% (inactive)
COc1ccc(-c2ccc(CN3C(CC(C)C)C(=O)N(Cc4cn(CC5CCCCC5)nn4)CCS3(=O)=O)cc2)cc1 (stereo not given)	0.15% (inactive)

SMILES	inhibition
CC1(C(=O)NCc2ccccc2)CSCC(=O)N1CCCN1CCOCC1 (stereo not given)	-9.79% (inactive)
COc1ccc(NC(=O)c2ccc(OC)cc2)cc1	-6.63% (inactive)
Cc1cccc(NC(=O)c2ccc3c(=O)n(CC4CCCO4)c(=S)[nH]c3c2)c1 (stereo not given)	-0.76% (inactive)
Cc1cccc(C(=O)NCCCN2CCCC2=O)c1	-4.45% (inactive)
CC(C)C(NC(=O)C1CCC(C(C)(C)C)CC1)C(=O)NCCCN1CCCCC1 (stereo not given)	8.08% (inactive)
Cc1ccc(Cn2ccc(NC(=O)C3C4CCC(C4)C3C(=O)O)n2)cc1 (stereo not given)	6.33% (inactive)
O=C1CS(=O)CN1c1ccc(Oc2ccccc2)cc1 (stereo not given)	24.1% (active)
COc1ccc([N+](=O)[O-])cc1N(CC(O)Cn1nnc2ccccc21)S(=O)(=O)c1ccc(C)cc1 (stereo not given)	-0.66% (inactive)
C=CCn1c(SCn2nnc3ccccc3c2=O)nnc1-c1ccc(Cl)cc1	-4% (inactive)
O=c1ccc2c(-c3ccccc3S(=O)(=O)O)c3ccc(O)c(O)c3oc-2c1O	26.6% (active)
Cc1nc2ccc(NC(=O)c3cccc(S(=O)(=O)N4CCOCC4)c3)cc2s1	-12.2% (inactive)
Cc1cccc([C@@H]2[C@@H]3C(=O)N(Cc4ccccc4)C(=O)[C@@H]3[C@]3(Cc4ccc(Cl)cc4)C(=O)N(c4cccc(Cl)c4)C(=O)N23)c1	3.36% (inactive)
O=C(COc1ccc(Cl)cc1)N1CCN(c2cccc(C(F)(F)F)c2)CC1	-4.75% (inactive)
O=[N+]([O-])c1cc(C(F)(F)F)ccc1NN=C1CCCC1	8.96% (inactive)
CNC(=O)n1ccc(C(=O)N2CCCCC2)n1	-7.1% (inactive)
O=S(=O)(c1ccc(F)cc1)N1CCN(C(=S)NC2CCCC2)CC1	-7.54% (inactive)
Cc1cc(NC(=O)COn2nnc3ccccc32)no1	-0.28% (inactive)
CC(C)n1c(CN2CCN(Cc3ccccc3)CC2)nc2ccccc21	-8.55% (inactive)
Cc1ccc(-c2cn(S(=O)(=O)c3cccc([N+](=O)[O-])c3)nc2N)cc1	-5.96% (inactive)
C=CCOc1ccccc1/C=N/NC(=O)Cc1ccccc1	-8.16% (inactive)
CCc1c(C)n([O-])c2c([n+]1=O)CCCCC2	-5.96% (inactive)
C=CCN(c1ccc(Cl)cc1)S(=O)(=O)c1cccc(C(=O)OCC(=O)N(C)C)c1	-6.25% (inactive)
COc1ccccc1C(=O)Nc1cccc(C(=O)N2CCOCC2)c1	-6.49% (inactive)

SMILES	inhibition
O=C(O)c1ccc(Cn2c(=S)[nH]c3cc(Cl)ccc3c2=O)cc1	-7.72% (inactive)
O=C(/C=C/c1c(F)cccc1Cl)Nc1nn[nH]n1	-8.5% (inactive)
Cc1ccc(C23CC4CC(CC(C(=O)NCC(=O)O)(C4)C2)C3)cc1	9.94% (active)
Cc1cc(NC(=O)CN2C(=O)NC(CC(C)C)C2=O)no1 (stereo not given)	-4.65% (inactive)
Cc1ccc(/C=N/NC(=O)CSc2nc3ccccc3o2)cc1	-5.43% (inactive)
CC1(C)CC(=O)C=C(NC2CC(C)(C)NC(C)(C)C2)C1	-0.48% (inactive)
CCc1c(Nc2ccccc2C)nc(N)[nH]c1=O	0.72% (inactive)
C=CCSC(CC)(CC)C(N)=O	2% (inactive)
O=C1/C(=C\c2ccsc2)NC(=S)N1c1ccccc1	-7.04% (inactive)
Cc1ccc(N2CC(C(=O)NCCS(=O)(=O)N3CCN(c4ccccc4)CC3)CC2=O)cc1 (stereo not given)	-3.74% (inactive)
CN(C)S(=O)(=O)c1cccc(NC(=O)COC(=O)C2(c3ccccc3F)CCCC2)c1	-1.97% (inactive)
O=C(Nc1cccc([N+](=O)[O-])c1)Nn1cnnc1	0.91% (inactive)
NC1=NN(c2cccc(C(=O)O)c2)C(=O)C1	-3.09% (inactive)
COc1ccc(C(N)c2csc(NC(=O)Nc3cccc(C(F)(F)F)c3)n2)cc1 (stereo not given)	-0.69% (inactive)
O=C(CCNS(=O)(=O)c1ccc(Br)cc1)NCC1CCCO1 (stereo not given)	-3.55% (inactive)
CCOC(=O)[C@]12CCCC=C1N(CCCOC)C(=O)[C@@H]2CC(=O)N1CCOCC1	-3.38% (inactive)
O=C1NC2(CCCCC2)N=C1c1ccccc1	-5.81% (inactive)
S=c1[nH]nc(-c2cccnc2)n1/N=C/C(Cl)=C\c1ccccc1	-4.71% (inactive)
O=C(C1CCCO1)N1CCN(C(=S)Nc2cccc(Cl)c2)CC1 (stereo not given)	-5.73% (inactive)
N#C[C@]1(S(=O)(=O)c2ccccc2)C[C@@H]2ON=C(c3cccc(Br)c3)[C@@H]2C1	-2.59% (inactive)
Cc1ccc(S(=O)(=O)N2CCCCC2)cc1NC(=O)CCNC(=O)c1ccccc1	-4.84% (inactive)
